Experimental findings from PubChem BioAssay AID540351 (The Scripps Research Institute Molecular Screening Center, 2011) are described below.

Values without a mark were called inactive. No rule for the calls is given here.

The subject of this experiment is Phorbol Ester. Nature of the experiment: off-target receptor, channel and CYP panel, profiling panel, selectivity assay for S1P3 agonist project, biochemical, Ricerca HitProfilingScreen, CYP450 (AID 540351). The note with it: Ricerca receptor/enzyme binding panel plus CYP450, at 30 µM, stronger effect = higher value.

With `O=C(c1cc(C2CC2)on1)N(C1CCCCC1)C1CCCCC1`, the inhibition was -19%.
